# Assay outcomes deposited in PubChem by National Center for Advancing Translational Sciences (NCATS).
# SARS PLpro yeast – SARS-CoV PLP inhibition in yeast | S. cerevisiae expressing SARS-CoV PLpro, growth rescue | Potency, µM (highest dose often 32.9 µM), for inactives: at the top dose activity, positive = growth rescue, most hits filed as activators | 0.19% of 330,000 active | AID 485353; calls by dose curve; also: potency is read from the fitted curve at half-maximal effect; 0% is about no effect; nearly all actives have a fitted effect of over 55% in size
# HCMV antiviral – inhibitors of human cytomegalovirus. activity change, negative = inhibition, % at 57.5 µM. 4.5% of 410,000 active. HFF cells, HCMV-luciferase reporter, 72 h; stronger effect = lower value; in the data active = activity change below about -60%; inconclusive = no clear call, values can overlap the other calls; inactive = above about -39%; also: % is scaled to controls: 0 for no effect and ±100 for the full control effect
#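 Luciferase read-out from HCMV-luciferase-infected HFFs (MOI 1 PFU/cell) 72 h post infection at 37C; compounds added after 16 h cell attachment; activity normalized between buffer-only basal and Salinomycin (10uM) inhibitor controls.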
# HCV inh – blocks hepatitis C virus; Potency, µM (titrated, usually from 41.8 µM), for inactives: top-dose activity change, negative = inhibition, hits mostly inhibitors; AID 651820; Huh7.5.1 HCVcc-Cre infection, luciferase reporter, 44 h; 3.4% of 340,000 active; active = well fitted inhibition curve with a large enough effect; inconclusive = small, poorly fitted or top-dose-only effect, or another doubt; inactive = no such curve, though single readings can be large or run the other way; also: potency is read from the fitted curve at half-maximal effect; % is scaled to controls: 0 for no effect and ±100 for the full control effect
#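 Infectious HCV cell culture screen: compound-treated cells (1,000/well, pre-plated 4 h) are infected with HCVcc-Cre at roughly 0.5 moi and grown 44 h. Infection is quantified by luciferase signal after 15 min substrate incubation at room temperature.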
# Marburg entry inh – Marburg virus entry inhibition; Potency, µM (doses to about 37.8 µM), for the others: top-dose activity change, negative = inhibition, actives largely listed as inhibitors; 1.8% of 300,000 active; Marburg virus pseudotyped entry inhibition, cell reporter; calls by dose curve; tested in HEK293 cells; also: potency is read from the fitted curve at half-maximal effect; % is scaled to controls: 0 for no effect and ±100 for the full control effect
# FMDV inh – foot and mouth disease virus antiviral activity; Potency, µM (top dose mostly 57.9 µM), for the others: top-dose activity change, negative = inhibition, usual class: inhibitors; 1.2% of 410,000 active; AID 1159524; FMDV antiviral cell-based qHTS; calls by dose curve; tested in HEK293T cells; also: read-out not given here; potency is read from the fitted curve at half-maximal effect; % is scaled to controls: 0 for no effect and ±100 for the full control effect; nearly all actives have a fitted effect of over 45% in size
# Lassa entry inh – Lassa virus entry inhibition; 1.2% of 300,000 active; Potency, µM (top dose mostly 37.9 µM), for the others: top-dose activity change, negative = inhibition, actives largely listed as inhibitors; Lassa virus pseudotype entry inhibition, cell reporter; calls by dose curve; tested in HEK293 cells; also: potency is read from the fitted curve at half-maximal effect; % is scaled to controls: 0 for no effect and ±100 for the full control effect; nearly all actives have a fitted effect of over 50% in size
# Starred values were filed as active, the others as inactive; ? = inconclusive; · = not tested or not shown; + = active, no number; ! = a repeat was not active; [ ] = another dose, or the depositor's remark. Only some compounds are listed: those with a hit (about 8% of all), similar ones and a draw of the others.
SMILES,SARS PLpro yeast,HCMV antiviral,HCV inh,Marburg entry inh,FMDV inh,Lassa entry inh
COc1ccc(S(=O)(=O)Nc2ccccc2C(=O)NC2CC2)cc1NC(C)=O,2%,31,1%,·,8%,·
CCN1CCN(c2ccc([N+](=O)[O-])c(Sc3nc4ccccc4[nH]3)c2)CC1,-2%,-32,22µM*,?,-14%,-4%
Cc1ccc(SCC(=O)OCC(=O)N(CCC#N)c2ccccc2)cc1C,4%,-22,3%,28%,-26%,6%
O=C(O)c1cccc(N2C(=O)/C(=C/c3ccc([N+](=O)[O-])cc3)C=C2c2ccccc2)c1,1%,7,5%,·,13µM*,·
CCCCCC(=O)N1C[C@@H](n2cc(COC(=O)c3ccccc3)nn2)[C@H](O)C[C@H]1c1ccccc1,·,·,·,·,·,3%[46.1 µM]
Cc1ccc(C(=O)NCCN2CCCC2)cc1,18%,27,3%,3%,-19%,4%
CN(CC(=O)Nc1cccc(F)c1)CC(=O)Nc1ccccc1[N+](=O)[O-],-4%,-87*,?,-8%,?,-12%
CC(C)C(NS(C)(=O)=O)c1nnc2n1CCN(Cc1ccc(C#CC(C)(C)O)cc1)CC2 (stereo not drawn),·,·,·,·,0%,·
COc1ccc(/C=C2/Sc3ccc(C(=O)N4CCOCC4)cc3NC2=O)cc1OC,-1%,-69*,-5%,·,2%,·
O=C(COc1ccc(C(=S)N2CCCC2)cc1)Nc1ccccc1C(F)(F)F,12%,-65*,-18%,16%,0%,?
CC(C)CC(=O)n1nc(-c2ccco2)nc1NCc1ccc(Cl)cc1,·,24,·,-1%[46.1 µM],28%,-5%[46.1 µM]
COC(=O)C1=C(C)N(c2cccc(C)c2)C(=O)/C1=C\c1cccs1,-2%,-99*,?,2.8µM*,0%,-3%
Cc1ccc(S(=O)(=O)N2CCCc3cc(NS(=O)(=O)c4ccccc4)ccc32)cc1,·,-9,·,·,1%,10µM*
Cc1ccc(-c2nc(CSCC(=O)N3CCN(c4ccccn4)CC3)c(C)o2)cc1,-8%,?,?,·,?,·
CCn1c(=O)cc(OCC(=O)N2CCN(c3ccc(C)cc3)C(C)C2)c2ccccc21 (stereo not drawn),·,-20,·,?,35µM*,?
C=C1CCC(O)C2(C)CCC3C(C)C(=O)OC3C12O (stereo not drawn),0%,?,5%,4%[46.1 µM],-9%,-8%[46.1 µM]
O=C(CSc1nc2c([nH]c3ccccc32)c(=O)n1-c1ccc(Cl)cc1)N1CCOCC1,·,12,·,·,-14%,28%[46.1 µM]
O=C(CC1c2ccccc2C=C(c2ccsc2)N1c1ccc(-c2cccnc2)cc1)C1CC1 (stereo not drawn),·,-79*,·,·,0%,·
COc1ccc(-n2ncc(C(=O)NCCc3ccsc3)c2C2CCN(C(=O)OC(C)(C)C)CC2)cc1,·,+,·,·,11%,?
COc1ccc(CN2C(=O)C(n3c(C)ccc3C)c3cc(OC(F)(F)F)ccc32)cc1 (stereo not drawn),·,-88*,·,·,·,·
CSc1ncccc1C(=O)NCCN1Cc2ccccc2OC(c2ccccc2F)C1 (stereo not drawn),·,·,·,·,7%,·
Cc1onc(-c2c(F)cccc2Cl)c1C(=O)Nc1cc(S(=O)(=O)N2CCCCC2)ccc1O,·,-100*,?,?,?,?
CC1=CC(=Nc2c(C)n(C)n(-c3ccccc3)c2=O)C=C(C)C1=O,5%,-75*,32%,?,?,?
CCNC(=O)CN(c1ccc(C)cc1)S(=O)(=O)c1ccccc1,1%,-83*,-10%,-25%[46.1 µM],19%,1%
O=C(Cc1cccs1)NNC(=S)NCc1ccco1,0%,3,3%,?,-9%,23%[46.1 µM]
SMILES,SARS PLpro yeast,HCMV antiviral,HCV inh,Marburg entry inh,FMDV inh,Lassa entry inh
CCCN(CC(=O)Nc1ccc(Cl)cc1Cl)C(=O)/C=C/c1ccco1,10%,-66*,?,?,4%,?
COc1ccc(C)cc1NC(=O)CN1C(=O)C(=O)N(C2CCCC2)C1=O,-6%,-11,22%,·,-13%,·
COc1cc(C(=O)N2CCN(c3ncnc4sc(C)c(C)c34)CC2)cc(OC)c1OC,-6%,-79*,5.6µM*,?,11µM*,?
CCOc1ccc(NS(=O)(=O)c2ccc3c(c2)N(C(C)=O)CC3)cc1,1%,-36,10%,?,-12%,-25%
COc1ccccc1OCCn1cc(/C=N/NC(=O)c2ccncc2)c2ccccc21,13%,-6,-22%,7%,?,?
CCN1C(N(C)CCc2c[nH]c3ccccc23)=N[C@@H](c2cccc(C(F)(F)F)c2)C(C(=O)OC)=C1C,5%,·,25µM*,·,-29%,·
CCN(CC)c1ccc(NS(=O)(=O)c2cc(-c3onc(C)c3C)ccc2OC)c(C)c1,·,-36,·,·,3%,?
CC(=O)N1CC(=O)N2[C@@H](CO)[C@@H](c3ccc(Br)cc3)[C@@H]2C1,·,-7,·,·,·,·
O=C(N/N=C/c1ccc[nH]1)c1ccc(O)cc1,-1%,-16,-5%,?,25%,?
COc1cccc(/C=N/NC(=O)c2[nH]c(C)c(C(=O)N/N=C/c3cccc(OC)c3O)c2C)c1O,?,57,?,8.9µM*,32%,?
O=C1OC(OC(=O)c2cccnc2Nc2cccc(C(F)(F)F)c2)c2ccccc21 (stereo not drawn),·,·,·,·,-2%,·
CCc1nn(CC(=O)NCCc2ccc(OC)c(OC)c2)c(=O)c2cc3occc3n12,·,-5,·,12%[46.1 µM],-10%,?
Oc1cccc(/C=N/NC(=S)Nc2cccnc2)c1O,-12%,91,?,?,59%,21µM*
CCc1cccc(C)c1NC(=O)CSc1nnc(CC)n2c1cc1occc12,·,-69*,·,·,22µM*,-1%[46.1 µM]
COc1ccc(-c2cc3nc(-c4ccccc4)cc(N4CCCC(O)C4)n3n2)cc1 (stereo not drawn),0%,-30,6.3µM*,·,-10%,·
COc1cc(C#Cc2c(-c3cncn3C)n(C)c3ccc(-c4ccc(CN5CCOCC5)cc4)cc23)cc(OC)c1,7%,-10,11µM*,·,-25%,·
CC(=O)N1CCSc2ccc(S(=O)(=O)NCc3ccccc3)cc21,3%,?,?,3%[46.1 µM],41%,?
CCOC(=O)N1CCN(C(=O)c2ccc3c(c2)N(Cc2cc(C)ccc2C)C(=O)c2ccccc2S3=O)CC1 (stereo not drawn),-1%,-88*!,?,?,?,?
